Reference: PubChem BioAssay (NCI)
About 83,000 compounds went through this panel and 20% of them were active in at least one assay; those are over-represented in the sample as a whole.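 Assay: single dose, 48 h. Readout: percent growth (0 = no net growth; negative = cell death). Active: <10.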 Unmarked numbers belong to inactive results. The source made the active and inactive calls.

How the values were obtained:
Assay in all cases: NCI-60 one-dose screen, 48 h (100 = growth as untreated, 0 = no growth, -100 = all killed)
NCI-H23 lung = settings: 10 µM unless noted
NCI-H322M lung = settings: 10 µM unless noted
HOP-62 NSCLC = settings: 10 µM unless noted
NCI-H460 lung = settings: 10 µM unless noted
NCI-H522 lung = settings: 10 µM unless noted
A549/ATCC NSCLC = settings: 10 µM unless noted
786-0 renal = settings: 10 µM unless noted
COLO 205 colon = settings: 10 µM unless noted
HOP-92 NSCLC = settings: 10 µM
NCI-H226 lung = settings: 10 µM unless noted

Row | SMILES | growth (NCI-H23 lung) | growth (NCI-H322M lung) | growth (HOP-62 NSCLC) | growth (NCI-H460 lung) | growth (NCI-H522 lung) | growth (A549/ATCC NSCLC) | growth (786-0 renal) | growth (COLO 205 colon) | growth (HOP-92 NSCLC) | growth (NCI-H226 lung)
1 | CCNC(=O)N1CCc2cc(OC)c(OCCc3ccc(OC)cc3)cc2C1c1ccc(Cl)cc1C (stereo unspecified) | 25.1% | 46.6% | 27.7% | 1.35% (active) | -16.2% (active) | 9.93% (active) | 9.78% (active) | 13.9% |  | 
2 | CC(=O)Nc1cccc(Nc2nc(N[C@@H](C)c3ccccc3)c3ccccc3n2)c1 | 20.6% | 53.7% | 33.9% | 2.67% (active) |  | 19.9% | 3.67% (active) | -12.3% (active) | 13.1% | 
3 | CCN(CC)c1ccc2c(c1)Oc1nc(N)c(C#N)c(N)c1C2Sc1ccc(F)cc1 (stereo unspecified) | -82.3% (active) | -84.8% (active) | -15% (active) | -69.8% (active) | -48.7% (active) | -39.6% (active) | -83.8% (active) | -58.5% (active) | -36.7% (active) | 
4 | O=C(NCCn1ccnc1)c1ccc(-c2nc3ccc4[nH]ncc4c3c3c2CCCC3)cc1 | 71% | 83.8% | 55.4% | 59.9% | 3.21% (active) | 97.3% | 75.6% | 56.1% | 46.9% | 
5 | C=CC(=O)N1CC=C(c2cc3c(N[C@H](C)c4ccccc4)ncnc3[nH]2)CC1 | 78.4% | 27.2% | 58.1% | 101% |  | 60.4% | 49.9% | 92.1% | 39% | 
6 | Oc1ccc(CSc2nnc(-c3ccc(Cl)cc3)n2-c2ccccc2)c2cccnc12 | 31.2% | 41.6% | 16.9% | 2.03% (active) | 36.4% | 26% | 44.2% | 88.9% | 16.3% | 
7 | C#CC(=O)N(c1ccc(OC)cc1OC)C(C(=O)NCC(=O)OCC)c1cccs1 (stereo unspecified) | -54.7% (active) | 94.4% | 102% | 82.2% | -72.2% (active) | 94.4% | -75.2% (active) | 35% |  | 
8 | CN1CCN(Cc2ccc(NC(=O)c3cncc(C#Cc4cnc5ccc(OCC(C)(C)O)nn45)c3)cc2C(F)(F)F)CC1 | -58.4% (active) | -22.5% (active) | -9.7% (active) | -73.9% (active) | -35.3% (active) | -45.3% (active) | -62.3% (active) | -70% (active) | -18.6% (active) | 
9 | CCCn1cnc2c(c1=N)C(c1ccc(Cl)cc1)c1sc3c(C)cccc3c1O2 (stereo unspecified) | 20.5% | 43.8% | 44.2% | 9.41% (active) | -5.59% (active) | 29.1% | 33.8% | 1.53% (active) |  | 
10 | CCO/C=N/C1=C(C#N)C(c2ccc(OC)cc2)c2sc3c(C)cccc3c2O1 (stereo unspecified) | 25.4% | 45.7% | 40.8% | 9.13% (active) |  | 27.3% | 40.8% | 16.1% |  | 57%
11 | CCOc1ccc(C(=O)Nc2ncc(Cc3ccc(F)cc3)s2)cc1 | 28.4% | 55.3% | 33.7% | 7.15% (active) |  | 33.6% | 39.3% | -21.9% (active) |  | 40.1%
12 | COc1cc(-c2nn(C(C)(C)C)cc2-c2ccnc(NCCCNS(=O)(=O)c3ccc(Cl)cc3)n2)ccc1Cl | 73% | 78.2% | 61.7% | 55.1% |  | 36.3% | 69% | 81.5% | 48.6% | 
13 | COC(=O)/C=C/c1c(C2(C)NC(=O)c3ccccc3N2)c(=O)oc2ccc(Cl)cc12 (stereo unspecified) | 96.3% | 95.1% | 92.7% | 96.3% | 68.3% | 95.2% | 96.3% | 117% | 88.9% | 
14 | Cc1nn(-c2ccccc2)c2ncnc(N/N=C/c3ccccc3)c12 | 97.3% | 95% | 116% | 95.6% | 85.8% | 92.4% | 84.6% | 104% |  | 
15 | COc1ccc(N2C(=O)c3cc(Cl)ccc3NC2SCc2ccccc2)cc1 (stereo unspecified) | 97% | 97.1% | 102% | 109% | 87.4% | 91.5% | 92% | 114% | 92.1% | 
16 | COc1ccc(COc2ccc(/C=C3\C(=O)Nc4ccccc43)cc2OC)cc1 | 103% | 106% | 100% | 103% |  | 109% | 105% | 123% | 101% | 

Row | SMILES | growth (NCI-H23 lung) | growth (NCI-H322M lung) | growth (HOP-62 NSCLC) | growth (NCI-H460 lung) | growth (NCI-H522 lung) | growth (A549/ATCC NSCLC) | growth (786-0 renal) | growth (COLO 205 colon) | growth (HOP-92 NSCLC) | growth (NCI-H226 lung)
17 | O=C(CSc1nnc(-c2ccc(Cl)cc2)n1-c1ccccc1)Nc1cccc(Cl)c1 | 49.5% | 55.5% | 104% | 47.9% |  | 25.7% | 28.1% | 82.1% |  | 46.3%
18 | COc1ccc(S(=O)(=O)NCCCNc2nccc(-c3cn(C(C)(C)C)nc3-c3ccc(Cl)c(OC)c3)n2)cc1 | 87.7% | 82.5% | 63.3% | 84.9% |  | 64.4% | 79.7% | 105% | 69.4% | 
19 | CCCCCc1ccc(S(=O)(=O)Nc2cccc(-c3csc(NCCN4CCN(C)CC4)n3)c2)cc1 | 84% | 82.9% | 89.4% | -9.25% (active) | 90.2% | 72.6% | 60.3% | 22.2% | 71.2% | 
20 | CCc1cccc2c3c(sc12)C(c1ccc(Cl)cc1)C(C#N)=C(/N=C/c1ccc(Cl)cc1)O3 (stereo unspecified) | 17.1% | 37.3% | 37% | 7.17% (active) | 10.8% | 33.8% | 39.5% | 16.7% |  | 
21 | COc1cccc(/C=C(/C)c2ccc3cccc(OC)c3[o+]2)c1O | 105% | 98.8% | 106% | 102% | 93.6% | 102% | 98.5% | 118% | 91% | 
22 | c1ccc(C(c2nc3ncncc3[nH]2)N2CSc3nc4ncncc4n3C2)cc1 (stereo unspecified) | 55% | 64.3% | 26.3% | 83.6% |  | 92.2% | 33.9% | 61.8% | 64.9% | 
23 | Nc1ncc(-c2ccc3ncnc(N4CCc5cc(F)c(Cl)cc54)c3c2)cn1 | 31.7% | 23% | 19.6% | 23% |  | 10.4% | 3.19% (active) | 39.9% | -10.9% (active) | 
24 | O=C(CCC(=O)N1CCOCC1)OCCCCCCSc1ccc([N+](=O)[O-])c2nonc12 | -60.7% (active) | 45.6% | 38.1% | -13.6% (active) | -61.2% (active) | 29.8% | -20.7% (active) | -56.7% (active) | -14.3% (active) | 
25 | Cn1cc(-c2nnc(N)nc2-c2c[nH]c3ccc(F)cc23)c2cc(F)ccc21 | 83% | 74% | 58.7% | 30.9% |  | 82.2% | 90% | 84.2% |  | 91.6%
26 | CCCn1cnc2c(c1=N)C(c1ccc(F)cc1)c1sc3c(C)cccc3c1O2 (stereo unspecified) | 25.7% | 49.9% | 32% | 8.38% (active) |  | 35.6% | 23.5% | 52.2% | 33.5% | 
27 | COC(=O)c1[nH]nc2c1C1(C(=O)N(C)c3ccccc31)C(C#N)=C(N)O2 (stereo unspecified) | 93.4% | 94.1% | 118% | 106% | 99.5% | 101% | 102% | 110% |  | 
28 | CCCCNNC(=O)c1ccc(-c2cccc(F)c2F)cc1 | 38.1% | 42.4% | 28.5% | 30% | 4.69% (active) | 34.2% | 50.8% | 4.96% (active) | -3.72% (active) | 
29 | CCCCCc1ccc(S(=O)(=O)Nc2cccc(-c3csc(NC(=O)CNCCN(C)C)n3)c2)cc1 | 94.6% | 90.4% | 98.8% | 51.9% | 91% | 84.8% | 61.6% | 74.6% | 53% | 
30 | O=C1CCC(N2C(=O)c3ccc(NS(=O)(=O)c4ccccc4OC(F)(F)F)cc3C2=O)C(=O)N1 (stereo unspecified) | 107% | 46.1% | 6.09% (active) | 115% | 69.3% | 78.7% | 47.6% | 20.5% | -2.41% (active) | 
31 | Cc1ccc2c(c1)C13C(=C2Br)CCCN1C(=O)c1ccccc13 (stereo unspecified) | 92.8% | 97.5% | 96.9% | 105% | 80.8% | 98.1% | 84.3% | 108% | 78.8% | 
